Laboratory results from the antibiotic and cytotoxicity screens of Wong et al. (2023).
About 3,300 (8.5%) of roughly 39,000 compounds were called active. The sample as a whole holds a higher share of actives than the screen did.

tested on: HepG2; assay: cytotoxicity call (relative viability < 0.9); conditions: 10 µM

SMILES	cytotoxicity call
C[C@@H]1CN([C@@H](C)CO)C(=O)Cc2cc(NS(=O)(=O)c3ccc(Cl)cc3)ccc2O[C@@H]1CN(C)Cc1ccc(C(F)(F)F)cc1	active
CC(C)CC#Cc1ccc2c(c1)O[C@@H](CN(C)CC1CCOCC1)[C@H](C)CN([C@@H](C)CO)S2(=O)=O	active
Cc1cc(C2(c3cc(C)c(N)c(C)c3)CCCCC2)cc(C)c1N	active
C[C@@H]1CN([C@H](C)CO)C(=O)Cc2cc(NS(=O)(=O)c3cccs3)ccc2O[C@@H]1CN(C)S(=O)(=O)c1ccc(F)cc1	inactive
C[C@@H]1CCCCO[C@@H](CN(C)C(=O)Nc2ccc(C(F)(F)F)cc2)[C@H](C)CN([C@H](C)CO)C(=O)c2cc(NS(C)(=O)=O)ccc2O1	inactive
C[C@@H]1CN([C@H](C)CO)C(=O)c2cc(NS(=O)(=O)c3cn(C)cn3)ccc2O[C@@H]1CN(C)Cc1ccccc1	inactive
C[C@H]1CN([C@@H](C)CO)C(=O)c2cc(NC(=O)NC3CCCCC3)ccc2O[C@H]1CN(C)Cc1ccc(-c2ccccc2)cc1	inactive
O=C(Nc1ccc2c(c1)[C@@H]1C[C@@H](CC(=O)N3CCc4ccccc4C3)O[C@H](CO)[C@@H]1O2)C1CCOCC1	inactive
C[C@@H]1CCCCO[C@@H](CN(C)S(=O)(=O)c2ccc(Cl)cc2)[C@H](C)CN([C@@H](C)CO)C(=O)c2cc(NC(=O)Nc3ccc(C(F)(F)F)cc3)ccc2O1	inactive
Oc1cccc(c1)/C/1=C/2\CC/C(=C(\c3cccc(c3)O)c3ccc([nH]3)/C(=C\3/C=CC(=N3)/C(=C\3/C=CC1=N3)c1cccc(c1)O)c1cccc(c1)O)N2	inactive
Cc1noc(C)c1S(=O)(=O)Nc1ccc2c(c1)C(=O)N([C@H](C)CO)C[C@H](C)[C@@H](CN(C)Cc1ccccc1)OCCCC[C@@H](C)O2	inactive
C[C@@H]1CN([C@H](C)CO)C(=O)c2cc(NS(=O)(=O)c3ccc(Cl)cc3)ccc2O[C@@H]1CN(C)Cc1ccc(C(=O)Nc2ccccc2N)cc1	inactive
Nc1ncccc1-c1nc2ccc(-c3ccccc3)nc2n1-c1ccc(C2(N)CCC2)cc1	active
CC(C)NC(=O)Nc1ccc2c(c1)C(=O)N([C@H](C)CO)C[C@@H](C)[C@@H](CN(C)C(=O)C1CCCCC1)OCCCC[C@H](C)O2	inactive
CC(C)(O)c1ccccc1CCC(SCC1(CC(=O)[O-])CC1)c1cccc(C=Cc2ccc3ccc(Cl)cc3n2)c1.[Na+] (stereo not given)	inactive
Cc1ccc(S(=O)(=O)N(C)C[C@@H]2OCCCC[C@H](C)Oc3ccc(NC(=O)CCC(F)(F)F)cc3C(=O)N([C@H](C)CO)C[C@@H]2C)cc1	inactive
C[C@@H]1CN([C@H](C)CO)C(=O)c2c(c3ccccc3n2C)-c2ccccc2CO[C@@H]1CN(C)S(=O)(=O)c1cn(C)cn1	inactive
O=C(CN1CCOCC1)NCC[C@H]1CC[C@H](NC(=O)c2ccc3c(c2)OCO3)[C@H](CO)O1	inactive
C[C@@H]1CN([C@H](C)CO)C(=O)c2cc(NC(=O)Cc3ccccc3)ccc2O[C@@H](C)CCCCO[C@@H]1CN(C)CC1CCCCC1	inactive
C[C@@H]1CN([C@H](C)CO)C(=O)Cc2cc(NS(=O)(=O)c3ccc(F)cc3)ccc2O[C@H]1CN(C)Cc1ccc(-c2ccccc2)cc1	active
C[C@@H]1CN([C@@H](C)CO)C(=O)c2cc(NC(=O)Cn3cnnn3)ccc2O[C@H]1CN(C)Cc1ccc(Oc2ccccc2)cc1	inactive
Cc1ccc(S(=O)(=O)N2C[C@H](O)COC[C@@H]3O[C@@H](CC(=O)N4CCc5ccccc5C4)CC[C@H]32)cc1	inactive
CCc1ccc(Nc2c3c(nc4ccccc24)CCC3)cc1	active

SMILES	cytotoxicity call
C[C@H](CO)N1C[C@H](C)[C@H](CN(C)C(=O)Nc2cccc3ccccc23)Oc2ncc(C#Cc3cccc(F)c3)cc2C1=O	inactive
C[C@@H]1CN([C@@H](C)CO)C(=O)CCCn2nncc2CO[C@@H]1CN(C)C(=O)Nc1ccc2c(c1)OCCO2	inactive
COc1ccc([Si](C)(C)[C@@H]2[C@@H](CCn3cc([C@H](O)c4ccccc4)nn3)O[C@]3(C(=O)N(Cc4cccc(N5C(=O)c6cccc7cccc5c67)c4)c4ccccc43)[C@H]2C)cc1	inactive
CN1CCN(C(=O)C[C@@H]2C[C@H]3c4cc(NC(=O)c5ccc6c(c5)OCO6)ccc4O[C@H]3[C@@H](CO)O2)CC1	inactive
O=C1/C(=C/c2cn(-c3ccccc3)nc2-c2ccc(OCc3ccc(Cl)cc3)cc2)SC(=S)N1CCS(=O)(=O)O	inactive
Cc1cccc(-n2cc(CN)cn2)c1	inactive
C[C@@H]1CCCCO[C@H](CN(C)Cc2ccncc2)[C@@H](C)CN([C@@H](C)CO)C(=O)c2cc(NC(=O)CCC(F)(F)F)ccc2O1	inactive
C=CCOC(=O)[C@@H]1[C@H]2C(=O)O[C@H](c3ccccc3)[C@H](c3ccccc3)N2[C@H](c2ccc(OCCOC(=O)[C@H]3C[C@H]4C(=O)N5CCC[C@H]5C(=O)N4[C@H]3c3ccc(O)cc3)cc2)[C@@]12C(=O)Nc1ccccc12	inactive
N[C@@H](CC(=O)Nc1ccc(Cl)cc1)C(=O)O	inactive
C[C@H]1CCCCO[C@@H](CN(C)S(=O)(=O)c2ccccc2)[C@@H](C)CN([C@@H](C)CO)C(=O)c2cc(NC(=O)Nc3ccc(C(F)(F)F)cc3)ccc2O1	active
C[C@H]1CN([C@@H](C)CO)S(=O)(=O)c2ccc(C#Cc3ccc(F)cc3)cc2O[C@H]1CN(C)S(=O)(=O)c1ccc(F)cc1	inactive
COc1ccc(CN(C)C[C@@H]2OCCCC[C@@H](C)Oc3ccc(NC(=O)Nc4ccc5c(c4)OCO5)cc3C(=O)N([C@@H](C)CO)C[C@H]2C)cc1	active
CN(C)CC(=O)N[C@@H]1CC[C@@H](CCNS(=O)(=O)c2ccccc2)O[C@@H]1CO	active
CC(C)N1C[C@H](C)[C@@H](CN(C)Cc2ccc(Cl)cc2)Oc2c(NC(=O)c3ccncc3)cccc2C1=O	inactive
C[C@H](CO)N1C[C@H](C)[C@H](CN(C)Cc2ccc(-c3ccccc3)cc2)Oc2c(NC(=O)Nc3ccc(F)cc3)cccc2C1=O	inactive
C[C@@H]1CN([C@H](C)CO)S(=O)(=O)c2ccc(C#Cc3ccccc3)cc2O[C@@H]1CN(C)C(=O)CN(C)C	active
CSc1scc(-c2cc(Cl)cc(Cl)c2)c1C#N	inactive
C[C@H]1CN([C@@H](C)CO)C(=O)c2cccc(NC(=O)C3CCCCC3)c2O[C@H]1CN(C)S(=O)(=O)c1cn(C)cn1	inactive
COc1ccc(-n2nc(CCC(=O)N(C)O)cc2-c2ccc(Cl)cc2)cc1	active
COC[C@H](NC(=O)c1cnc(C)s1)C(=O)N[C@@H](COC)C(=O)N[C@@H](Cc1ccccc1)C(=O)[C@@]1(C)CO1	active
C[C@@H]1CN([C@H](C)CO)C(=O)c2cc(NC(=O)Nc3ccc(C(F)(F)F)cc3)ccc2O[C@H]1CN(C)S(=O)(=O)c1ccc(F)cc1	active
C=CCC[C@@H](Cc1ccc(F)cc1)C(=O)OC[C@@H](Cc1c[nH]c2ccccc12)NC(=O)[C@@H](CC=C)CC(=O)N[C@H](CO)Cc1ccccc1	inactive
COc1ccc(NC(=O)N(C)C[C@@H]2OCCCC[C@@H](C)Oc3ccc(NS(=O)(=O)c4ccc(C)cc4)cc3C(=O)N([C@@H](C)CO)C[C@@H]2C)cc1	inactive

SMILES	cytotoxicity call
C[C@@H]1CN([C@@H](C)CO)C(=O)c2cc(NC(=O)c3ccncc3)ccc2O[C@@H](C)CCCCO[C@H]1CN(C)C(=O)C1CCCCC1	inactive
C[C@H](CO)N1C[C@H](C)[C@@H](CN(C)CC2CCCCC2)Oc2c(NC(=O)Cn3cnnn3)cccc2C1=O	inactive
C[C@@H]1CN([C@@H](C)CO)C(=O)Cc2cc(NC(=O)Nc3cccc4ccccc34)ccc2O[C@@H]1CN(C)Cc1ccccc1	active
Cc1noc(C)c1S(=O)(=O)Nc1ccc2c(c1)C(=O)N([C@@H](C)CO)C[C@H](C)[C@H](CN(C)Cc1ccc(C(F)(F)F)cc1)OCCCC[C@@H](C)O2	active
Cc1ccc(S(=O)(=O)Nc2cccc3c2O[C@H](CN(C)Cc2ccc(Cl)c(Cl)c2)[C@H](C)CN([C@H](C)CO)C3=O)cc1	inactive
C[C@@H]1CN([C@H](C)CO)C(=O)c2cc(NC(=O)c3ccccc3)ccc2O[C@@H](C)CCCCO[C@H]1CN(C)C(=O)Nc1cccc2ccccc12	active
C[C@H](CO)N1C[C@H](C)[C@H](CN(C)Cc2ccc(C(=O)Nc3ccccc3N)cc2)Oc2ccc(NC(=O)Nc3ccccc3)cc2CC1=O	inactive
COc1ccc(NC(=O)Nc2ccc3c(c2)CC(=O)N([C@@H](C)CO)C[C@H](C)[C@H](CN(C)Cc2ccc(Oc4ccccc4)cc2)O3)cc1	active
C[C@@H]1CCCCO[C@H](CN(C)S(=O)(=O)c2ccc(F)cc2)[C@@H](C)CN([C@@H](C)CO)C(=O)c2cc(NC(=O)Nc3cccc4ccccc34)ccc2O1	inactive
COc1ccc(cc1)S(=O)(=O)N1C[C@]2(C1)CN([C@@H](CO)c1c2c2ccc(cc2n1C)OC)C(=O)CN(C)C	inactive
C[C@H](CO)N1C[C@H](C)[C@H](CN(C)Cc2ccc(Oc3ccccc3)cc2)Oc2c(NC(=O)Nc3ccccc3)cccc2C1=O	inactive
C[C@@H]1CN([C@@H](C)CO)C(=O)c2cccc(NC(=O)C3CCCCC3)c2O[C@@H]1CN(C)S(=O)(=O)c1cn(C)cn1	inactive
CN1CCN(C(=O)C[C@H]2CC[C@@H]3[C@H](COC[C@H](O)CN3Cc3ccc4c(c3)OCO4)O2)CC1	inactive
COC(=O)[C@@H](C)S(=O)(=O)NC(=O)c1cnc2ccccn2c1=O	inactive
COc1ccc(NC(=O)N(C)C[C@@H]2Oc3cc(Br)ccc3S(=O)(=O)N([C@H](C)CO)C[C@H]2C)cc1	inactive
C[C@H](CO)N1C[C@H](C)[C@@H](CN(C)Cc2ccc(-c3ccccc3)cc2)Oc2ccc(NS(=O)(=O)c3cccs3)cc2C1=O	inactive
CN1CCN(C(=O)C[C@@H]2CC[C@@H]3[C@H](COC[C@@H](O)CN3C(=O)Nc3cc(Cl)cc(Cl)c3)O2)CC1	inactive
COc1ccc(NC(=O)N(C)C[C@@H]2OCCCC[C@@H](C)Oc3ccc(NC(=O)Nc4cccc5ccccc45)cc3C(=O)N([C@@H](C)CO)C[C@@H]2C)cc1	inactive
C[C@@H]1CN([C@H](C)CO)C(=O)Cc2cc(NS(=O)(=O)c3cn(C)cn3)ccc2O[C@H]1CN(C)C	inactive
C[C@@H]1CN([C@H](C)CO)C(=O)c2cccc(NC(=O)C3CCOCC3)c2O[C@@H]1CN(C)S(=O)(=O)c1ccccc1	inactive
CCOC(=O)C(=O)N(C)CC(OC)OC	inactive
C[C@H](CO)N1C[C@H](C)[C@H](CN(C)Cc2ccncc2)Oc2ccc(NC(=O)Nc3cccc4ccccc34)cc2CC1=O	active
COCC(=O)N1CC[C@]2(CC1)CN([C@H](CO)c1[nH]c3cc(ccc3c12)OC)C(=O)Nc1ccccc1F	inactive
